Test results as given in ChEMBL document CHEMBL4513149, “CO-ADD screening of MMV (CH) - MMV compounds” (2021).
Entries with a potency or affinity are not part of this list.

How the values were obtained:
Klebsiella pneumoniae = details: Concentration 20 uM; ASSAY_TEST Inhibition of Bacterial Growth; detection method Absorption (OD600); MEDIA CAMHB; plate type 384well; NBS; CORNING #3640; time 18 hr
Candida albicans = details: 20 µM
Cryptococcus neoformans = details: Concentration 20 uM; ASSAY_TEST Inhibition of Fungal Growth; detection method Resazurin; Absorption (OD600-OD570); plate type 384well; NBS; CORNING #3640

CCOc1ccc(-c2nc(CNCCc3ccc(F)cc3)cs2)cc1
Inhibition (Klebsiella pneumoniae): 12.06%
Inhibition (Candida albicans): 7.53%
Inhibition (Cryptococcus neoformans): -5.87%

Cn1ncc2c(N3CCOCC3)nc(NCCc3c[nH]c4ccccc34)nc21 [TDR79432]
Inhibition (Klebsiella pneumoniae): 9.02%
Inhibition (Candida albicans): 4.1%
Inhibition (Cryptococcus neoformans): -8.59%

CCc1cc(=O)n(C)c(SC(C)C(=O)Nc2ccc(F)cc2)n1 (stereo unspecified)
Inhibition (Klebsiella pneumoniae): 3.6%
Inhibition (Candida albicans): 0.76%
Inhibition (Cryptococcus neoformans): -9.3%

Clc1ccc(CN2CCN(C3=NCCN3)CC2)cc1Cl
Inhibition (Klebsiella pneumoniae): 16.63%
Inhibition (Candida albicans): 2.1%
Inhibition (Cryptococcus neoformans): -10.37%

Cc1cc(OCC(=O)NCc2ccccc2)c2cc(Br)ccc2n1
Inhibition (Klebsiella pneumoniae): 6.14%
Inhibition (Candida albicans): 0.18%
Inhibition (Cryptococcus neoformans): -5.48%

CC1CC1C(=O)NC1CCN(CC2(c3ccccc3)CCCCC2)CC1 (stereo unspecified)
Inhibition (Klebsiella pneumoniae): 16.4%
Inhibition (Candida albicans): 3.19%
Inhibition (Cryptococcus neoformans): -6.72%

O=C(NCc1cc(Cl)cc(Cl)c1)c1c(C(F)(F)F)nc2ccccn12
Inhibition (Klebsiella pneumoniae): 15.19%
Inhibition (Candida albicans): 8.03%
Inhibition (Cryptococcus neoformans): -5.43%

CC1COC2(CCN(c3nc(=O)c4cc(C(F)(F)F)cc([N+](=O)[O-])c4s3)CC2)O1 (stereo unspecified)
Inhibition (Klebsiella pneumoniae): 8.31%
Inhibition (Candida albicans): 2.39%
Inhibition (Cryptococcus neoformans): -12.38%

Cc1cc(Nc2ccc(C(F)(F)F)cc2)n2ccnc2n1
Inhibition (Klebsiella pneumoniae): 6.21%
Inhibition (Candida albicans): 3.67%
Inhibition (Cryptococcus neoformans): 2.17%

CC[C@H](CO)NCCN[C@H](CC)CO.Cl.Cl
Inhibition (Klebsiella pneumoniae): 9.73%
Inhibition (Candida albicans): 3.25%
Inhibition (Cryptococcus neoformans): 1.15%

CCc1ccc(S(=O)(=O)Nc2cc(CN3CCN(CCC(C)C)CC3)ccc2C)cc1
Inhibition (Klebsiella pneumoniae): 18.36%
Inhibition (Candida albicans): 4.16%
Inhibition (Cryptococcus neoformans): -6.26%

Nc1ncnc2[nH]nc(Cc3cccc4ccccc34)c12
Inhibition (Klebsiella pneumoniae): 12.26%
Inhibition (Candida albicans): 3.76%
Inhibition (Cryptococcus neoformans): -8.72%

CC(C)(C)OC(=O)N1CCN(c2nccc(-c3ccc(-c4ccc(Cl)cc4)s3)n2)CC1
Inhibition (Klebsiella pneumoniae): 5%
Inhibition (Candida albicans): 3.84%
Inhibition (Cryptococcus neoformans): -6.76%

COc1ccc(C(=N)N)cc1-c1cn(-c2ccc(C(=N)N)cc2)nn1.Cl.Cl
Inhibition (Klebsiella pneumoniae): 8.73%
Inhibition (Candida albicans): 3.44%
Inhibition (Cryptococcus neoformans): 4.63%

O=C(Nc1ccnc(-c2cccnc2)n1)c1cc(C(F)(F)F)cc(C(F)(F)F)c1
Inhibition (Klebsiella pneumoniae): 14.57%
Inhibition (Candida albicans): 1.91%
Inhibition (Cryptococcus neoformans): -5.46%

Cc1cc(Nc2ccncc2)n2nc(C)c(-c3ccccc3Cl)c2n1
Inhibition (Klebsiella pneumoniae): 15.32%
Inhibition (Candida albicans): 1.91%
Inhibition (Cryptococcus neoformans): -9.03%

CC1=Nc2ccc(Cl)cc2C(O)(c2ccc(C)cc2)N1CCN1CCCCC1 (stereo unspecified)
Inhibition (Klebsiella pneumoniae): 18.59%
Inhibition (Candida albicans): 3.13%
Inhibition (Cryptococcus neoformans): -4.53%
